BoNT A protease – inhibitors of Botulinum neurotoxin A light chain protease; AID 588499; inhibition, % at 10 µM; 0.17% of 360,000 active; multiplex microsphere protease substrate cleavage, flow cytometry; further: plate controls were buffer without enzyme for full effect and enzyme alone for no effect
BoNT-F LC inh – blocks Botulinum neurotoxin F light chain protease. AID 588497. inhibition, % at 10 µM. Multiplex microsphere protease cleavage assay, flow cytometry. 0.22% of 360,000 active; in the data active means inhibition above about 35%, passing the limit was not always enough; inconclusive means no clear call, values can overlap the other calls; further: plate controls were buffer without enzyme for full effect and enzyme alone for no effect
Bead autofluor – counter-screen for toxin protease inhibitors: compound fluorescence; compound autofluorescence counterscreen, microsphere flow cytometry; hits give high values; fluorescence intensity (no concentration beside the values); 3.1% of 360,000 active; AID 624483; in the data active means fluorescence intensity above about 16000; inconclusive means no clear call, values can overlap the other calls
Anthrax LF prot – inhibitors of Bacillus anthracis lethal factor protease; 0.12% of 360,000 active; AID 588501; inhibition, % at 10 µM; multiplex microsphere protease cleavage assay, LF; P15917; further: plate controls were buffer without enzyme for full effect and enzyme alone for no effect
An asterisk follows results filed as active; ? = inconclusive; nt = not tested or not shown; ! = not confirmed by another sample. The list is not random: actives were taken first. Their share in the collection is about 3.5%. Unless noted, no stated cut-off is given here; in the data, active means inhibition above about 30%; inconclusive means no clear call, values can overlap the other calls; inactive means below that.

SMILES	BoNT A protease	BoNT-F LC inh	Bead autofluor	Anthrax LF prot
COC(=O)C1=CN(c2cccc(C)c2)C=C(C(=O)OC)C1c1cc(OC)c(O)c([N+](=O)[O-])c1	2	2	22321*	0
CCN(CC)C(=O)C1CCCN(Cc2ccccc2C(F)(F)F)C1 (stereo not drawn)	0	0	23390*	-2
O=C(Nc1ccc(Br)cc1)C1CCN(C(=O)c2ccc(F)cc2)CC1	0	4	2076	-1
CCNC(=O)C1(C)CCCN(C(=O)Cc2ccc(OC)c(OC)c2)C1 (stereo not drawn)	0	1	2783	2
Nc1cccc2c1C(=O)N(CCOc1ccc(F)cc1)C2=O	0	4	4171	3
CC(C)(C)OC(=O)N(Cc1ccccc1)Cc1ccccc1OCc1ccc(NC(=O)C2CCC2)cc1	0	-5	3840	-4
Cc1ccc(OCC(=O)N2CCN(c3nnc(-c4ccc(C)cc4)c4ccccc34)CC2)cc1	2	3	22360*	-2
COC(=O)C1C(c2ccccc2)C(C(=O)OCc2ccco2)C1c1ccccc1 (stereo not drawn)	6	7	20681*	-7
CCN(CC(=O)Nc1c(F)cccc1F)C(=O)C1CC1	0	-3	3701	-5
CCN(CC)S(=O)(=O)c1cccc(NC(=O)Nc2cccc(C(F)(F)F)c2)c1	-6	-11	21515*	-4
CC(=O)NC(C)C(c1cccs1)N1CCN(c2ccccc2)CC1 (stereo not drawn)	?	1	16460*	-2
COCCOC(=O)C1=C(C)Nc2nc(C)nn2C1c1ccc(F)cc1 (stereo not drawn)	?	4	18889*!	6
O/N=C(/c1ccccc1)c1cc2cc(Br)cc(Br)c2o1	0	10	3708	30*
CCc1ccc(NC(=S)N(CCOC)C2CCN(C(C)=O)CC2)cc1	-1	40*	3400	26
CC1(C)CCc2cc(S(=O)(=O)N3CCN(S(=O)(=O)c4c(F)cccc4F)CC3)ccc2O1	0	-7	3951	4
CCOc1ccc(NC(=O)C2CCN(C(=O)NC3CCCCC3)CC2)cc1	0	2	4083	0
COc1ccccc1-c1nnc(SC2CCc3ccccc3NC2=O)s1 (stereo not drawn)	?	-2	20615*	2
COCCN(C(=O)COC(=O)CSc1ccccc1)c1c(N)n(Cc2ccccc2)c(=O)[nH]c1=O	2	-1	?	-5
COc1cccc(NP(=O)(Oc2ccc(Cl)cc2)Oc2ccc(Cl)cc2)c1	-1	-4	2247	0
CC(C)CC(=O)N1CCC(O)(CS(=O)(=O)Cc2ccc(Cl)cc2)CC1	0	-5	4422	1
CC(=O)Nc1ccc(C(=O)OCCc2ccccc2)cc1	-1	4	5999	0
CCCCNC(=S)NCc1ccc2c(c1)cc(C)n2C	30*	-76	3100	-42
COC(=O)Cc1c(C)nc2nc(-c3ccc(OC)cc3)[nH]n2c1=O	0	4	22942*	0
O=C(Nc1c(F)cc(F)cc1Br)C1CCCO1 (stereo not drawn)	-5	-8	25313*	-2
COc1ccc(C)cc1NC(=O)COC(=O)c1ccc2c(c1)OCO2	0	-8	2993	-9
SMILES	BoNT A protease	BoNT-F LC inh	Bead autofluor	Anthrax LF prot
O=C1CN(c2ccccc2Cl)C(=O)CN1c1ccccc1Cl	-1	-4	23954*	-2
CCCCNC(=O)Nc1cc(C)on1	-3	-6	20643*	0
CC(C)C[C@H](NC(=O)CCCn1nnc2ccccc2c1=O)C(=O)O	1	0	4309	-3
CC1(C)OC(=O)C(=CNc2cccc(O)c2)C(=O)O1	1	7	7932	6
CCn1c(SCC(=O)NCc2ccco2)nnc1-c1cccs1	?	6	19582*	-7
COc1ccc(OC)c(S(=O)(=O)NC(=O)C2(C)CCN2C(=O)C2(c3ccc(Cl)cc3)CC2)c1 (stereo not drawn)	0	10	3702	9
O=C(NCCc1ccccc1)C(c1ccc(F)cc1)N(C(=O)c1csnn1)C1CC1 (stereo not drawn)	-2	-8	6234	-2
Cc1cccc(C(=O)NC2=NCCS2)c1	-1	-4	4810	-4
Cc1cc(C(=O)Nc2nc3c(s2)CCCC3)no1	0	-2	23398*	-7
COc1ccc(C(=O)CC(Nc2ccc([N+](=O)[O-])cc2)c2ccc(OC)cc2)cc1 (stereo not drawn)	-2	-4	24070*	-2
CCOC(=O)C1CCN(C(=O)C2CCN(c3ncnc4c3nc3n4CCCCC3)CC2)CC1	-4	-2	5109	-3
C=C(C)Cn1c2ccc(NC(=S)NCc3ccccc3F)cc2c(=O)n1C	0	2	3679	-2
Cc1cc(C)c(S(=O)(=O)N(CC(=O)N2CCOCC2)C2CCCCC2)c(C)c1	0	-4	3596	-4
OC[C@@H]1CN(Cc2cccnc2)C[C@H](n2cnc3c(N4CCCC4)ncnc32)O1	0	1	3888	3
CCOC(=O)C1CCCN(C(=O)/C(=C/c2ccco2)NC(=O)c2ccccc2)C1 (stereo not drawn)	-3	-8	3868	31*
Cc1ccc(C)c(N2CN(Cc3ccco3)CNC2=S)c1	1	15	7465	-6
Cc1c(CCO)c(=O)[nH]n1S(=O)(=O)c1ccc([N+](=O)[O-])cc1	1	7	5324	1
Cc1ccc(CNS(=O)(=O)c2ccc(CN3C(=O)c4cccnc4C3=O)cc2)o1	0	1	5768	0
Cc1cc(C)c2c(n1)sc1c(N3CCN(CCO)CC3)ncnc12	-4	-4	17147*	-7
N#Cc1nc(-c2cccs2)oc1N1CCN(c2ccccc2)CC1	-3	-5	20556*	-3
O=C(CCSc1nc(-c2ccco2)cc(C(F)(F)F)n1)N1CCN(c2ccccc2)CC1	-1	-6	3320	-6
COc1ccc(NC(=O)NCc2ccncc2)c(OC)c1	?	-5	22838*	-3
O=C(NCCC(=O)N1CCc2ccccc21)c1ccco1	0	5	3813	8
Nc1nnnn1/N=C/C=C/c1ccccc1	1	-1	4198	4
O=C(NC(=S)N1CCCCC1c1cccnc1)c1ccc(Br)cc1 (stereo not drawn)	-2	-2	4806	-1
SMILES	BoNT A protease	BoNT-F LC inh	Bead autofluor	Anthrax LF prot
N#C/C(=C/c1ccc(N2CCOCC2)o1)c1nc2ccccc2[nH]1	-5	126*	11009	-1
O=C(NCc1ccccc1)c1cc(C2COCCN2C(=O)C/C=C/c2ccccc2)on1 (stereo not drawn)	-1	-2	3920	-6
CCn1c(SCC(=O)Nc2nccs2)nnc1-c1ccc(C)cc1	2	-10	?	-6
Cc1nc2ccccc2c(=O)n1NC(=O)c1ccc(Cl)cc1	0	-22	3203	-9
O=C(COC(=O)c1ccccc1Br)NCCc1ccc(F)cc1	4	43*	2876	-2
CC1CCCN(C(=O)CSc2cnc3ccccc3n2)C1 (stereo not drawn)	0	-4	19588*	-1
COCC(C)NC(C(=O)Nc1ccc(C)c(Cl)c1)c1ccccc1 (stereo not drawn)	?	1	21763*	-3

Assay outcomes from PubChem.
